Results reported in PubChem BioAssay (NCATS).
Inconclusive results are not listed. A number with no mark means an inactive call. Activity calls are given as the source filed them. Calls follow the shape of the dose curve; as a rule, active = well fitted inhibition curve with a large enough effect; inconclusive = small, poorly fitted or top-dose-only effect; inactive = no such curve, though single readings can be large or run the other way.

Target: Retinaldehyde dehydrogenase 3 (Homo sapiens) (UniProt P47895)
Experiment: qHTS for Inhibitors of the Aldehyde Dehydrogenase Family (ALDH1A3) Confirmatory screens (AID 2061311); also: nearly all actives have a fitted effect of over 60% in size
Conditions: ALDH inhibition qHTS; series mostly up to 46 µM; activity change, negative = inhibition: at the top concentration
% is scaled to controls: 0 for no effect and ±100 for the full control effect; potency is read from the fitted curve at half-maximal effect.

| SMILES | activity change, negative = inhibition | outcome | Potency |
| --- | --- | --- | --- |
| Cc1nc(C)c(-c2ccc3ncnc(NCc4ncc[nH]4)c3c2)s1 | -12.8% | – | – |
| COc1ccc(C2=Nn3c(nnc3-c3cc(OC)ccc3OC)SC2)c(OC)c1 | 3.66% | – | – |
| CC(=O)N(C(C)=O)n1c(C)nc2sc3c(c2c1=O)CCNC3 | – | inactive | – |
| CCC(=O)C1CCCN(C(=O)CC(c2ccc3c(c2)OCO3)c2c(O)cc(OC)cc2OC)C1 (configuration not stated) | -7.68% [at 85.7 µM] | – | – |
| Cc1cccc(OC2=NS(=O)(=O)c3ccccc32)c1 | -16.4% | – | – |
| N[C@@H](CCC(=O)O)C(=O)Nc1ccc(Cl)cc1C(=O)c1ccc[nH]1 | -6.82% | – | – |
| Cc1cccc2c(C(=O)O)cc(Cl)nc12 | -15.8% | – | – |
| Fc1cc(Nc2nc(-c3ccncc3)nc3ccccc23)ccc1N1CCCCC1 | – | – | 11.3 µM (active) |
| COc1cccc(C2c3c(ncn(CCCN4CCOCC4)c3=N)Oc3ccc4ccccc4c32)c1 (configuration not stated) | -18.7% | – | – |
| Cc1cc(N2C(=O)c3ccccc3C2=O)n[nH]1 | -8.17% | – | – |
| O=C1[C@@H]2[C@H]3CC[C@H](C3)[C@@H]2C(=O)N1CCCCN1CCN(c2ncccn2)CC1 | -14.2% [at 0.022 µM] | – | – |
| CC(=O)SCC(CC(=O)c1ccc(C)cc1)C(=O)O (configuration not stated) | 4.93% | – | – |
| N#Cc1c(-c2csc(-c3no[n+]([O-])c3C#N)c2)no[n+]1[O-] | – | – | 12.7 µM (active) |
| CCCCN(CCCNC(=S)NCCCc1cnc[nH]1)c1ccc(Br)cn1 | – | – | 14.1 µM (active) |
| O=C(O)c1ccc(S(=O)(=O)N[C@H](Cc2ccccc2)C(=O)O)cc1 | -0.827% | – | – |
| CCc1nnc(-c2cnn(C)c2N)n1CCCn1ccnc1 | -3.77% | – | – |
| CCCCNc1ccc(C(=O)OCCN(CC)CC)cc1 | -3.71% | – | – |
